# Values joined by “and” are separate entries in the source; they are usually repeats but may differ in a detail not shown here. Identical values can stand only once. Records with an inconclusive call do not appear. Entries that show only a call come without a potency. Where a structure was tested more than once in an assay, its records may differ in their call. Active and inactive are the calls of the source. Unless noted, calls come from the whole dose curve.
# Key:
# [1] = qHTS assay to identify small molecule agonists of the sonic hedgehog signaling (Shh) pathway (AID 1259368);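 note: NIH/3T3-derived 3T3Gli1-Luc cells carrying a stable Gli1-driven firefly luciferase reporter; series mostly up to about 92 µM; nearly all actives have a fitted effect of over 15% in size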
# In short: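 Following a 24 hr incubation with DMSO-dissolved compounds at 37 C, 5% CO2, Gli1-Luc NIH/3T3-derived cells received luciferase reagent for 30 min at room temperature prior to luminescence measurement.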
# [2] = qHTS assay to identify small molecule antagonists of the sonic hedgehog signaling (Shh) pathway (AID 1259369); note: nearly all actives have a fitted effect of over 45% in size; note: potency is the fitted concentration of half-maximal effect
# In short: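 Read-out is luminescence from a firefly luciferase gene controlled by the Gli1 response element, in 3T3Gli1-Luc cells pre-incubated 4hr then exposed to compounds and conditioned medium for 24hr.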
# [3] = molecular target: Estrogen receptor beta (Homo sapiens) (UniProt Q92731); experiment: qHTS assay to identify small molecule agonists of the estrogen receptor beta (ER-beta) signaling pathway (AID 1259377; active = well fitted activation curve with a large enough effect in the signal ratio in the repeat runs, not every such curve was filed as active; the % refers to the signal ratio)
# Sequence of Estrogen receptor beta (Homo sapiens) (Q92731 whole entry, looked up): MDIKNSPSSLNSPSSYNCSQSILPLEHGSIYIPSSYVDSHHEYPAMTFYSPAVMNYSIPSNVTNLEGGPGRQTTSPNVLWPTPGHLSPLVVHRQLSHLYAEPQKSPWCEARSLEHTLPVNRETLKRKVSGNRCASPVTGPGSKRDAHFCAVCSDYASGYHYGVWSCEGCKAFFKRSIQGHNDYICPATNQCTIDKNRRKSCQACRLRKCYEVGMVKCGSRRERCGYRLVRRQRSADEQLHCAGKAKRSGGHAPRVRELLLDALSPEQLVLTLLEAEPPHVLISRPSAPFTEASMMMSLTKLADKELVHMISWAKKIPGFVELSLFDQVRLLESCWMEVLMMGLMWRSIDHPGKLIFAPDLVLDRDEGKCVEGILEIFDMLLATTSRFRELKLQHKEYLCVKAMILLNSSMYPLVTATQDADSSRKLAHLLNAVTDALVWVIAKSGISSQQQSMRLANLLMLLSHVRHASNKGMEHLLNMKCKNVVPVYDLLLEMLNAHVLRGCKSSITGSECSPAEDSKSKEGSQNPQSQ
# In short: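 ER-beta-UAS-bla HEK293T cells in medium with 2% charcoal-stripped FBS were exposed to compounds for 16 h at 37C. Beta-lactamase reporter activity was read as fluorescence after 2 h with LiveBLAzer B/G FRET substrate at room temperature.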
# [4] = molecular target: Estrogen receptor beta (Homo sapiens) (UniProt Q92731); experiment: qHTS assay to identify small molecule antagonists of the estrogen receptor beta (ER-beta) signaling pathway (AID 1259378; active = well fitted inhibition curve with a large enough effect in the signal ratio in the repeat runs, not every such curve was filed as active; the % refers to the signal ratio)
# In short: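 ER-beta-UAS-bla HEK293T cells in 2% charcoal-stripped FBS medium treated with compound plus 1nM final 17-beta-estradiol for 16 hr at 37C. Beta-lactamase reporter read by FRET substrate fluorescence after 2 hours at room temperature.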
# [5] = qHTS assay to identify small molecule agonists of the androgen receptor (AR) signaling pathway in the presence of an antagonist - cell viability counter screen (AID 1259379; active = well fitted curve in the direction sought with a large enough effect in the repeat runs; an effect the other way counts as inactive or inconclusive; note: nearly all actives have a fitted effect of over 25% in size; note: potency is the fitted concentration of half-maximal effect)
# In short: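 Each compound was tested at 15 concentrations on MDA-kb2 cells in the presence of 3.0uM nilutamide. Viability was measured by CellTiter-Fluor fluorescence after a 16 hr incubation at 37C in a CO2-free atmosphere.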
# [6] = qHTS assay to identify small molecule agonists of the estrogen receptor beta (ER-beta) signaling pathway - cell viability counter screen (AID 1259380; active = well fitted curve in the direction sought with a large enough effect in the repeat runs; an effect the other way counts as inactive or inconclusive; note: nearly all actives have a fitted effect of over 30% in size; note: potency is the fitted concentration of half-maximal effect)
# In short: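 Compounds dissolved in DMSO were pin-transferred onto ER-beta-UAS-bla HEK293T cells that had settled 6 hr, and exposure ran 16 hr at 37C. Following the reporter read, CellTiter-Glo luminescence after 30 min at room temperature indicated cytotoxicity.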
# [7] = qHTS assay to identify small molecule antagonists of the estrogen receptor beta (ER-beta) signaling pathway - cell viability counter screen (AID 1259382; active = well fitted curve in the direction sought with a large enough effect in the repeat runs; an effect the other way counts as inactive or inconclusive; note: series mostly up to about 92 µM; nearly all actives have a fitted effect of over 55% in size)
# In short: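 CellTiter-Glo ATP luminescence measured after the LiveBLAzer read in the same wells; ER-beta-UAS-bla HEK293T cells, 16 hr compound treatment with 1nM 17-beta-estradiol agonist at 37C, 5% CO2.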
# [8] = qHTS assay to identify small molecule agonists or antagonists of the thyroid stimulating hormone receptor (TSHR) signaling pathway - wild type cell line counter screen (AID 1259384)
# In short: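 Wild-type Hek293 cells, 800/well, 18 h at 37C, then compound with Ro20-1724 for 30 min RT. cAMP by HTRF (cAMP-d2/anti-cAMP cryptate), 1 h RT, fluorescence read. 15 concentrations, triplicates.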
# [9] = molecular target: Thyrotropin receptor (Homo sapiens) (UniProt P16473); experiment: qHTS assay to identify small molecule antagonists of the thyroid stimulating hormone receptor (TSHR) signaling pathway (AID 1259385); note: nearly all actives have a fitted effect of over 20% in size
# Sequence of Thyrotropin receptor (Homo sapiens) (P16473 whole entry, looked up): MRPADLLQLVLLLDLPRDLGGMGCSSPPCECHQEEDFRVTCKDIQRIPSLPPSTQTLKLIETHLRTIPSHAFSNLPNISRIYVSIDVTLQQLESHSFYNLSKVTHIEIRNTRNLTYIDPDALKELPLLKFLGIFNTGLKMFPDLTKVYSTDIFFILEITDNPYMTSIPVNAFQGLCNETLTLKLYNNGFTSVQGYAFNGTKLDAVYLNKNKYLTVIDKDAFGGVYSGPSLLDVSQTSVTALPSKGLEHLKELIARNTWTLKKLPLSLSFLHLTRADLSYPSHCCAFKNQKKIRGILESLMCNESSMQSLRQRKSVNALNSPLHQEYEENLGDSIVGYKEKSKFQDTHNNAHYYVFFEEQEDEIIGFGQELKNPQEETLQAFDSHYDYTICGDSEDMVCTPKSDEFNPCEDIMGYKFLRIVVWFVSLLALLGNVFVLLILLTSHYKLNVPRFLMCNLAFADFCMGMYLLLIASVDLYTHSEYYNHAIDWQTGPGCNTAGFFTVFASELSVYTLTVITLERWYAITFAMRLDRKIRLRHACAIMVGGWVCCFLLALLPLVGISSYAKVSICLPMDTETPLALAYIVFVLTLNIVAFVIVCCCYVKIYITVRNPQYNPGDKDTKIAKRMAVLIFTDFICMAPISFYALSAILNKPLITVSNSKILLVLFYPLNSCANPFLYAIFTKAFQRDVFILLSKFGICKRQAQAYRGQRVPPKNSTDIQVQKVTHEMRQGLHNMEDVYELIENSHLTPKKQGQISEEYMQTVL
# In short: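 TSHR-HEK293 cells (800/well) plated 18 h, then compounds with Ro20-1724 and TSH at 1.5 ng/mL final, 30 min at room temperature. cAMP quantified by HTRF (cAMP-d2/anti-cAMP-cryptate, 1 h); 15 concentrations in triplicate.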
# [10] = qHTS assay to identify small molecule agonists of the estrogen receptor alpha (ER-alpha) signaling pathway in the presence of an antagonist - cell viability counter screen (AID 1259386; active = well fitted curve in the direction sought with a large enough effect in the repeat runs; an effect the other way counts as inactive or inconclusive;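 note: cells exposed to compounds for 22 h at 37 °C before the viability read; nearly all actives have a fitted effect of over 30% in size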; note: potency is the fitted concentration of half-maximal effect)
# In short: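 Using estrogen-depleted VM7Luc4E2 cells, the 15-concentration compound series was applied together with 10.0nM ICI-182,780 and incubated 22hr at 37C/5% CO2. Cell viability was then scored by CellTiter-Fluor.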
# [11] = molecular target: Progesterone receptor (Homo sapiens) (UniProt P06401); experiment: qHTS assay to identify small molecule agonists of the progesterone receptor (PR) signaling pathway (AID 1346784); note: nearly all actives have a fitted effect of over 30% in size; note: potency is the fitted concentration of half-maximal effect
# Sequence of Progesterone receptor (Homo sapiens) (P06401 whole entry, looked up): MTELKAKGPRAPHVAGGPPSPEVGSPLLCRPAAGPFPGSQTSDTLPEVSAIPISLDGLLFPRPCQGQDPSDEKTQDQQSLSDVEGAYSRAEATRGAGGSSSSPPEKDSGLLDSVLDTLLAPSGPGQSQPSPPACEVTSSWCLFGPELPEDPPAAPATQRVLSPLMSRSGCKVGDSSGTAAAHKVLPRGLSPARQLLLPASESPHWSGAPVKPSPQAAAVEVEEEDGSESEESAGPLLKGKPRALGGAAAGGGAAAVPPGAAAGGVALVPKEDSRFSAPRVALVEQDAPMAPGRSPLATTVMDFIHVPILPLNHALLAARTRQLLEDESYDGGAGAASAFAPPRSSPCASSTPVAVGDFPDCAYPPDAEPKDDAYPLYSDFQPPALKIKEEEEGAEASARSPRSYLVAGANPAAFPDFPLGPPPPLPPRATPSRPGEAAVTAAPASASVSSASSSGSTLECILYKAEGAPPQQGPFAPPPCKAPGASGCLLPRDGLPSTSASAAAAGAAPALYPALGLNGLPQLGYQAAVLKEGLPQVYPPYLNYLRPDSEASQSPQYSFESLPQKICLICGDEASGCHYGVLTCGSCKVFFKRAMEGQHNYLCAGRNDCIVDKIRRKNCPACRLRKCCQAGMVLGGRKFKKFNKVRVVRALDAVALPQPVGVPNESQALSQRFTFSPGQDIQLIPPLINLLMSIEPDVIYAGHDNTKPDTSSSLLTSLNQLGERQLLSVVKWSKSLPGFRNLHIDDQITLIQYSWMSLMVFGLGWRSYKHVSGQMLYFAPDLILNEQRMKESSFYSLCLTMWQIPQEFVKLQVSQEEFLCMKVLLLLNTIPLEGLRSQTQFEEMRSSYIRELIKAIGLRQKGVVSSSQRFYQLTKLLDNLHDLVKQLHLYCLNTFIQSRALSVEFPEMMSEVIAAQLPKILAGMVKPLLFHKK
# In short: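 PR-UAS-bla HEK 293T cells (beta-lactamase reporter under UAS) in 2% charcoal-stripped FBS, dosed with 23 nL compound after 6 hr, incubated 16hr at 37C. LiveBLAzer B/G FRET substrate added, fluorescence read after 2 hours.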
# [12] = molecular target: Progesterone receptor (Homo sapiens) (UniProt P06401); experiment: qHTS assay to identify small molecule antagonists of the progesterone receptor (PR) signaling pathway (AID 1346795; active = well fitted inhibition curve with a large enough effect in the signal ratio in the repeat runs, not every such curve was filed as active; the % refers to the signal ratio; note: potency is the fitted concentration of half-maximal effect)
# In short: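 PR-UAS-bla HEK293T cells with beta-lactamase reporter under UAS control, in 2% charcoal-stripped FBS, treated with compounds plus 1 nM promegestone (R5020, final) for 16 hr at 37C. Read-out: FRET beta-lactamase substrate fluorescence after 2 hr at room temperature.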
# [13] = qHTS assay to identify small molecule antagonists of the progesterone receptor (PR) signaling pathway - cell viability counter screen (AID 1346798; active = well fitted curve in the direction sought with a large enough effect in the repeat runs; an effect the other way counts as inactive or inconclusive; note: nearly all actives have a fitted effect of over 50% in size; note: potency is the fitted concentration of half-maximal effect)
# In short: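 PR-UAS-bla HEK293T cells, 3,000/well in 2% charcoal-stripped FBS medium, dosed with compounds plus R5020 agonist and incubated 16 h at 37C. Viability then measured in the same wells by CellTiter-Glo luminescence after 30 min at RT.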
# [14] = qHTS assay to identify small molecule agonists of the progesterone receptor (PR) signaling pathway - cell viability counter screen (AID 1346799); note: nearly all actives have a fitted effect of over 45% in size; note: potency is the fitted concentration of half-maximal effect
# In short: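 Counter screen in the PR-UAS-bla HEK293T wells (2% charcoal-stripped FBS, 16 h compound exposure at 37 C) after the bla read. CellTiter-Glo added, 30 min at room temperature, luminescence read as cell viability.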
# [15] = qHTS assay to identify small molecule agonists of the TGF-beta/Smad signaling pathway - cell viability counter screen (AID 1346829; active = well fitted curve in the direction sought with a large enough effect in the repeat runs; an effect the other way counts as inactive or inconclusive; note: top concentration of the series differs between compounds; nearly all actives have a fitted effect of over 45% in size)
# In short: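 After overnight seating at 37 C and 5% CO2, reporter cells got compounds for 5 hr and FRET substrate for 2 hr; cell viability then came from CellTiter-Glo luminescence.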
# [16] = qHTS assay to identify small molecule agonists of the TGF-beta/Smad signaling pathway (AID 1346859; active = well fitted activation curve with a large enough effect in the signal ratio in the repeat runs, not every such curve was filed as active; the % refers to the signal ratio; note: series mostly up to about 77 µM)
# In short: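 SBE-bla HEK293T cells plated overnight, then compound exposure for 5 h at 37 C. Beta-lactamase reporter read with LiveBLAzer B/G FRET substrate after 2 h at room temperature, fluorescence at 405 nm excitation, 460/530 nm emission.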
# [17] = molecular target: Thyrotropin-releasing hormone receptor (Homo sapiens) (UniProt P34981); experiment: qHTS assay to identify small molecule antagonists of the thyrotropin-releasing hormone receptor (TRHR) signaling pathway (AID 1346877; active = well fitted inhibition curve with a large enough effect in the repeat runs, not every such curve was filed as active; note: series mostly up to about 51 µM)
# Sequence of Thyrotropin-releasing hormone receptor (Homo sapiens) (P34981 whole entry, looked up): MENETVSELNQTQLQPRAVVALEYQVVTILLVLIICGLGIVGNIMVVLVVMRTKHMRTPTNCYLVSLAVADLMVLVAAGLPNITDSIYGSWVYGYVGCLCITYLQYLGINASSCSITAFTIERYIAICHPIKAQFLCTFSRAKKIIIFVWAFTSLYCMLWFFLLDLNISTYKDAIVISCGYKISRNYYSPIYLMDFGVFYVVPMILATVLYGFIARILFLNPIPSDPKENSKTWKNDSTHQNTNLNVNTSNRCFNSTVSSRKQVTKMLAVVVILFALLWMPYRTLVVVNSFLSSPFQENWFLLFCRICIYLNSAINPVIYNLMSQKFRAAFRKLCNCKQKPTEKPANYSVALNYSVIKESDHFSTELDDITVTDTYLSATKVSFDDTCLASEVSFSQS
# In short: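 Calcium signal in dye-loaded TRHR/HEK293 cells; compounds added 5 min before TRH (1 nM final); fluorescence monitored 3 min at 1 s steps.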
# [18] = molecular target: Estrogen receptor (Homo sapiens) (UniProt P03372); experiment: qHTS assay to identify small molecule agonists of the estrogen receptor alpha (ER-alpha) signaling pathway in the presence of an antagonist (AID 1259383); note: top concentration of the series differs between compounds; nearly all actives have a fitted effect of over 15% in size
# Sequence of Estrogen receptor (Homo sapiens) (P03372 whole entry, looked up): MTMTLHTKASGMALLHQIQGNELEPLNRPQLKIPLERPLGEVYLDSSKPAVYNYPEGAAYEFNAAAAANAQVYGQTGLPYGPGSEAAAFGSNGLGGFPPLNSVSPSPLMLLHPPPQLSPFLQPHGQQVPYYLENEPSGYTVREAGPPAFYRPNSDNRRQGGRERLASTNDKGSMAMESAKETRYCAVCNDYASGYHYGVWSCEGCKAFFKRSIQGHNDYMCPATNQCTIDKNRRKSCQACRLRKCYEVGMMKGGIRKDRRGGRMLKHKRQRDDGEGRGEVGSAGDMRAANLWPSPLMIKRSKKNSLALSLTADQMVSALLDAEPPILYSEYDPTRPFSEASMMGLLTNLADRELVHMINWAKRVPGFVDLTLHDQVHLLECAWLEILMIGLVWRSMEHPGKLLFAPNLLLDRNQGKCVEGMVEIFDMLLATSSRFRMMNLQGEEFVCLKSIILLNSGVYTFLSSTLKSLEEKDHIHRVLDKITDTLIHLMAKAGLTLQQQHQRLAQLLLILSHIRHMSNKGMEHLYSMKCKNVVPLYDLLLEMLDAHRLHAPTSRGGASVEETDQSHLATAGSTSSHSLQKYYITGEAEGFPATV
# In short: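 Luminescent ERE-luciferase reporter, VM7Luc4E2 cells (endogenous ER-alpha); 10.0nM ICI-182,780 final; 15-point compound titration; 22hr at 37C; ONE-Glo, 30min RT.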
# [19] = qHTS assay to identify small molecule antagonists of the TGF-beta/Smad signaling pathway - cell viability counter screen (AID 1346824; active = well fitted curve in the direction sought with a large enough effect in the repeat runs; an effect the other way counts as inactive or inconclusive; note: nearly all actives have a fitted effect of over 50% in size)
# In short: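 SBE-bla HEK 293T cells, incubated overnight, then compound plus 0.25 ng/mL TGF-beta1 (stock added) for 5 hr at 37 C. Viability was read in the same wells by CellTiter-Glo luminescence after 30 min at room temperature.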
# [20] = molecular target: Androgen receptor (Homo sapiens) (UniProt P10275); experiment: qHTS assay to identify small molecule agonists of the androgen receptor (AR) signaling pathway in the presence of an antagonist (AID 1259381); note: nearly all actives have a fitted effect of over 15% in size; note: potency is the fitted concentration of half-maximal effect
# Sequence of Androgen receptor (Homo sapiens) (P10275 whole entry, looked up): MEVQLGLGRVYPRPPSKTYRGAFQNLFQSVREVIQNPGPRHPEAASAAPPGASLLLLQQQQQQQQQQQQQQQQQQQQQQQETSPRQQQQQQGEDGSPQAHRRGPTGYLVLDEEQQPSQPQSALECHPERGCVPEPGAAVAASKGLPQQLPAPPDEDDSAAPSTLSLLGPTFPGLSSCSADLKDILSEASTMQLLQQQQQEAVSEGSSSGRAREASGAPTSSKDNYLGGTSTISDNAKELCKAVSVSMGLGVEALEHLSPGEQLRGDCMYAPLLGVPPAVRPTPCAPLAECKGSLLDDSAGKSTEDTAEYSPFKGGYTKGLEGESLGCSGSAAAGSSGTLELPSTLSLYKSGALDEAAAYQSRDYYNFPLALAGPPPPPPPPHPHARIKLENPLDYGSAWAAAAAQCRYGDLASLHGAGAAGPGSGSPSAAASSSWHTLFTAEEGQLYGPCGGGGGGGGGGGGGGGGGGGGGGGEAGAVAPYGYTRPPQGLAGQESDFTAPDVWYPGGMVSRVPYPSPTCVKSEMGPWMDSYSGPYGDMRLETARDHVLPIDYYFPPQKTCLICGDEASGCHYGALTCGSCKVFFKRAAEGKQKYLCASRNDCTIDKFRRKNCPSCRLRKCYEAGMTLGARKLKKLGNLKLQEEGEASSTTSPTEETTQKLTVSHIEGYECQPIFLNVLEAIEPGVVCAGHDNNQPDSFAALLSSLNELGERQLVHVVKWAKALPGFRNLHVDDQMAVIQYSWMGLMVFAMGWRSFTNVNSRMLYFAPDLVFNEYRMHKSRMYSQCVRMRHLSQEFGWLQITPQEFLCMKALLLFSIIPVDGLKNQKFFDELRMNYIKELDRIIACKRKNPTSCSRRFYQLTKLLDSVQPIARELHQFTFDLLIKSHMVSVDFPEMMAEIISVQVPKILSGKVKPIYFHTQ
# In short: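 Plated MDA-kb2 cells (3,000/well) were pre-incubated 5hr, given nilutamide (3.0uM final) or buffer, then dosed with compounds in DMSO at 15 concentrations. Luciferase activity was quantified by luminescence after 16hr at 37C.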
SMILES,outcome [1],Potency [2],Potency [3],Potency [4],Potency [5],Potency [6],Potency [7],outcome [8],outcome [9],Potency [10],Potency [11],Potency [12],Potency [13],Potency [14],Potency [15],outcome [16],outcome [17],Potency [18],Potency [19],Potency [20]
CCCCC(CC)COC(C)=O (stereo unspecified),inactive,inactive,inactive,inactive,inactive,inactive,inactive,inactive,inactive,inactive,inactive,inactive,inactive,inactive,inactive,inactive,inactive,–,–,–
CCCCCC/C=C/CCCCCCCC(=O)O,inactive,inactive,inactive,inactive,inactive,inactive,inactive,inactive,inactive,inactive,inactive,inactive,inactive,inactive,inactive,inactive,inactive,inactive,inactive,–
O=[N+]([O-])C(CO)(CO)CO,inactive,0.151 µM (active),inactive,inactive,inactive,inactive,inactive,inactive,inactive,inactive,inactive,inactive,inactive,inactive,inactive,inactive,inactive,inactive,inactive,–
Oc1ccc2ccccc2c1N=Nc1ccccc1,inactive,inactive,inactive,inactive,21.7 µM (active) and 27.3 µM (active),–,inactive,inactive,inactive,21.7 µM (active) and 19.3 µM (active),inactive,24.3 µM (active),inactive,inactive,inactive,inactive,inactive,inactive,inactive,–
C/C=C(C)/C=C/C=C(C)C,inactive,27.3 µM (active),inactive,inactive,inactive,inactive,inactive,–,–,inactive,inactive,inactive,inactive,inactive,inactive,inactive,–,–,–,–
Clc1ccc(Cl)c(Cl)c1Cl,inactive,inactive,inactive,inactive,inactive,inactive,inactive,inactive,inactive,inactive,inactive,inactive,inactive,inactive,inactive,inactive,inactive,–,inactive,–
C=C(C)C(=O)OCCC[Si](OC)(OC)OC,inactive,inactive,inactive,inactive,inactive,inactive,inactive,inactive,inactive,inactive,inactive,inactive,inactive,inactive,inactive,inactive,inactive,inactive,inactive,–
Nc1cc(-c2ccncc2)c[nH]c1=O,inactive,inactive,inactive,inactive,inactive,–,inactive,inactive,–,inactive,inactive,inactive,inactive,inactive,inactive,inactive,inactive,inactive,inactive,inactive
O=C1N=C(O)CN1/N=C/c1ccc(-c2ccc([N+](=O)[O-])cc2)o1,inactive,inactive,–,–,30.6 µM (active) and 23.7 µM (active),inactive,inactive,inactive,–,27.3 µM (active) and 26.6 µM (active),inactive,inactive,inactive,inactive,inactive,–,–,–,–,–
O=C(O)c1cc(-c2ccccc2)nc2ccccc12,inactive,inactive,–,–,inactive,inactive,inactive,inactive,inactive,inactive,779 nM (active) and inactive,inactive,inactive,inactive,inactive,inactive,inactive,–,inactive,55.1 µM (active) and inactive
CCCCC(CC)COC(=O)/C=C\C(=O)OCC(CC)CCCC (stereo unspecified),inactive,–,inactive,inactive,inactive,inactive,inactive,inactive,inactive,inactive,inactive,inactive,inactive,inactive,inactive,inactive,inactive,–,inactive,inactive
S=c1nc[nH]c2nc[nH]c12,inactive,inactive,inactive,–,inactive,7.51 µM (active) and 3.35 µM (active),–,inactive,inactive,inactive,inactive,–,8.41 µM (active),4.74 µM (active) and 11.9 µM (active),–,inactive,inactive,inactive,–,–
O=c1c(-c2ccc(O)cc2)coc2cc(O)ccc12,inactive,13.5 µM (active) and 19.3 µM (active),–,–,inactive,–,inactive,inactive,inactive,inactive,inactive,inactive,inactive,inactive,inactive,inactive,–,–,inactive,inactive
CCCCCCCCC,inactive,inactive,inactive,inactive,inactive,–,inactive,inactive,inactive,inactive,inactive,inactive,inactive,inactive,inactive,inactive,inactive,inactive,–,–
C=C(C)C(=O)OCCCCCC,inactive,inactive,–,–,inactive,inactive,inactive,inactive,inactive,inactive,inactive,inactive,inactive,inactive,inactive,inactive,inactive,inactive,–,–
CC1COc2ccccc2N1C(=O)C(Cl)Cl (stereo unspecified),inactive,15.3 µM (active),inactive,inactive,–,inactive,inactive,inactive,inactive,inactive,inactive,30.6 µM (active) and 24.3 µM (active),–,–,inactive,inactive,inactive,inactive,–,–

# Source: PubChem BioAssay (Tox21)
